In PubChem BioAssay (NCI) one finds growth inhibition data, which are given here for 21 compounds.

A short description of test [1]: NCI Yeast Anticancer Drug Screen. Data for the rad50 strain (AID 155).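 Also: 0% = growth of vehicle-only cultures of the same strain.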 To be noted: S. cerevisiae rad50 strain growth inhibition; at 50.0 µM; stronger effect = higher value. Summed up: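 Relative growth inhibition (compound vs vehicle) was measured in yeast with a defined repair-gene alteration.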
Test [2] in a line: NCI Yeast Anticancer Drug Screen. Data for the mec2-1 strain (AID 157). Particulars: S. cerevisiae mec2-1 strain, at 50.0 µM, stronger effect = higher value. The essentials:
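Growth inhibition is read against vehicle-treated controls after compound exposure of the mec2-1 yeast strain, which is defective in DNA damage repair or cell cycle control.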

Test [3] can be described thus: NCI Yeast Anticancer Drug Screen. Data for the sgs1 mgt1 strain (AID 161).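 Also: 0% = growth of cultures given vehicle only.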 To be noted: S. cerevisiae sgs1 mgt1 strain, at 50.0 µM, stronger effect = higher value. Summed up: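 This yeast growth screen uses a strain with defined DNA-repair lesions; compound-treated growth is compared with vehicle-treated growth.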
Test [4] in a line: NCI Yeast Anticancer Drug Screen. Data for the cln2 rad14 strain (AID 165).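 Also: 0% = growth equal to vehicle treated cultures.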 Particulars: S. cerevisiae cln2 rad14 strain, at 50.0 µM, stronger effect = higher value. The essentials: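 Growth inhibition, relative to vehicle-treated controls, is the read-out. The test organism is a yeast strain with defined genetic alterations, cln2 rad14.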
Test [5] is described as follows: NCI Yeast Anticancer Drug Screen. Data for the bub3 strain (AID 167). To be noted: S. cerevisiae bub3 mutant strain, at 50.0 µM, stronger effect = higher value. Summed up: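 Screening used yeast with an engineered genetic alteration affecting cell cycle control. Compound-exposed cultures were compared with vehicle cultures, and reduced growth was taken as inhibition.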
The nature of test [6]: NCI Yeast Anticancer Drug Screen. Data for the mlh1 rad18 strain (AID 175). Particulars: S. cerevisiae mlh1 rad18 strain growth inhibition; at 50.0 µM; stronger effect = higher value. The essentials: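 Cells of a genetically altered yeast strain, deficient in DNA damage repair, were treated with compound. Their growth was then compared with that of vehicle-treated cultures to give inhibition.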

Structures are written as SMILES. The panel holds about 79,000 compounds, 15% with a hit somewhere; the sample as a whole holds those more often. Unmarked numbers belong to inactive results. Calls of active or inactive are those of the source. Rule as the data show it: active = growth inhibition above about 70%; inactive = the rest.

Turning to `CCCCCCCCCCCCSc1nc2c([nH]1)c(=O)n(C)c(=S)n2C`, the growth inhibition in test [1] was -24.1%; in test [2], 0.75%; in test [3], -31.9%; in test [4] it was 16.4%; in test [5], -1.05%; in test [6], -15.2%.

In the case of `O=C1CC2COc3ccccc3C2=NN1c1ccccc1` (stereo unspecified), the growth inhibition in test [1] is 13.6%; in test [2], 4.3%; in test [3], 4.7%; in test [4], 1.35%; in test [5], -4.15%; in test [6], 10.2%.

In the case of `CN(C)c1ccc(-c2cc(C(=O)O)c3cc(I)ccc3n2)c(Cl)c1`, the growth inhibition in test [1] is 45.9%; in test [2], 30.6%; in test [3], 36.5%; in test [4], 51.4%; in test [5], 46.1%; in test [6] it was 35.8%.

Regarding `COc1cc(N)ccc1C(=O)NC(CCC(=O)O)C(=O)O` (stereo unspecified), the growth inhibition in test [1] was -14.5%; in test [2], -11.2%; in test [3] it was 24.9%; in test [4], -33.7%; in test [5], 17.9%; in test [6], -19.7%.

Take `CCCCCC(=O)OCCN(C)C`: the growth inhibition was -7.15% in test [1]; -24.2% in test [2]; -4.45% in test [3]; 21.1% in test [4]; -13.5% in test [5]; 24.9% in test [6].

As to `O=C1NC(=O)C2(N1)c1ccccc1-c1ccc(Br)cc12` (stereo unspecified), the growth inhibition is -2.85% in test [1]; -8.9% in test [2]; -0.2% in test [3]; -20.4% in test [4]; 0.15% in test [5]; -2.7% in test [6].

As to `O=C1CSC=C(c2ccccc2)O1`, the growth inhibition in test [1] is 4.45%; in test [2], 4.4%; in test [3], -4.7%; in test [4], -40.8%; in test [5], -0.5%; in test [6], -19.4%.

For the compound `NNC(=O)c1c[nH]c2ccccc2c1=O`, the growth inhibition in test [1] is 3.7%; in test [2] it was 13.1%; in test [3], 0.85%; in test [4] it was -20.6%; in test [5], 5.1%; in test [6], 5.4%.

For the compound `N#C/C(=C/NC(=S)N=Nc1c(O)[nH]c2ccccc12)C(N)=O`, the growth inhibition is -33.7% in test [1]; -51.7% in test [2]; -19.8% in test [3]; -6.6% in test [4]; -0.9% in test [5]; -18.9% in test [6].

Consider `ON1c2ccccc2-c2ccccc2C1(c1ccccc1)c1ccccc1`, for which the growth inhibition was 95.8% (active) in test [1]; 96.6% (active) in test [2]; 78.7% (active) in test [3]; 69.8% in test [4]; 71.5% (active) in test [5]; 97.3% (active) in test [6].

For the compound `CC(C)CCc1ccc(O)cc1`, the growth inhibition in test [1] is 5%; in test [2] it was -10.9%; in test [3], -27.2%; in test [4] it was -31.9%; in test [5] it was 0.65%; in test [6] it was -5.15%.

Regarding `CC(C)(C)NC(=O)Oc1ccc(-c2ccccc2)cc1Cl`, the growth inhibition in test [1] is 98.8% (active); in test [2], 99.5% (active); in test [3], 99.2% (active); in test [4], 98.3% (active); in test [5], 99.3% (active); in test [6], 99.3% (active).

Regarding `Cc1ccc(NC(=O)C(=O)C(C#N)c2nc(-c3ccc(-c4ccccc4)cc3)cs2)c(C)c1` (stereo unspecified), the growth inhibition in test [1] was 8%; in test [2], -2.75%; in test [3], 19.4%; in test [4], 28.4%; in test [5], 4.75%; in test [6], -10.1%.

Regarding `Cc1cc2nccnc2cc1C`, the growth inhibition is -48.8% in test [1]; -65.8% in test [2]; -31.4% in test [3]; -3.4% in test [4]; -65.5% in test [5]; -23.2% in test [6].

With `CC(N)c1ccc(OCCOc2ccc(C(C)(C)CC(C)(C)C)cc2)cc1` (stereo unspecified), the growth inhibition in test [1] is 98.9% (active); in test [2], 99% (active); in test [3], 42.7%; in test [4] it was 97.7% (active); in test [5] it was 98.9% (active); in test [6] it was 99% (active).

For `CC1=CC(CO)C2C(=O)NC(=O)C2C1C` (stereo unspecified), the growth inhibition in test [1] was 7.2%; in test [2], -6.15%; in test [3], -9.75%; in test [4] it was -39.5%; in test [5], -17.1%; in test [6] it was 7.7%.

Regarding `ClC(Cl)(Cl)c1ccc(C2OCCO2)cc1`, the growth inhibition is -17.8% in test [1]; -6.8% in test [2]; -7.85% in test [3]; -26.6% in test [4]; -22% in test [5]; -0.3% in test [6].

Consider `O/N=C1\CCC2CCCCC12` (stereo unspecified), for which the growth inhibition in test [1] was 27.5%; in test [2] it was 14.5%; in test [3], 2.55%; in test [4], 19.1%; in test [5], 1.05%; in test [6] it was 24.9%.

On to `COc1cc(C(c2ccc3c(c2)OCO3)N2C(=O)CCC2C(=O)O)cc(OC)c1OC` (stereo unspecified), for which the growth inhibition in test [1] is -14.1%; in test [2], -15.6%; in test [3], -18.8%; in test [4], -11.7%; in test [5] it was -7.8%; in test [6] it was -10.2%.

For the compound `O=C(NC[N+]12CCO[B-]1(c1ccccc1)OCC2)c1ccccc1O` (stereo unspecified), the growth inhibition was 25.9% in test [1]; -8.4% in test [2]; 4.7% in test [3]; 13.3% in test [4]; -0.75% in test [5]; 10.5% in test [6].

Turning to `Cc1nc(N(C)C)oc(=O)c1Cc1ccccc1`, the growth inhibition in test [1] was -0.9%; in test [2] it was 18.6%; in test [3] it was 17.4%; in test [4], -8.8%; in test [5] it was 20.6%; in test [6], 6.2%.
